Experimental findings from publication PMC7862700, “An all-to-all approach to the identification of sequence-specific readers for epigenetic DNA modifications on cytosine” are described below.

Holding throughout (assay): DAPPL (digital affinity profiling via proximity ligation, sequencing); 10 mM Tris-HCl pH 7.5, 50 mM NaCl, 1 mM DTT, 4% glycerol, room temperature, 30 min; GST-TFs on glutathione beads, 16-mer random dsDNA library, 0.1% formaldehyde crosslink after washing; high values mean tight binding
The target of one assay is T1, FEV (Homo sapiens, UniProt Q99581 1-238).
T1 sequence: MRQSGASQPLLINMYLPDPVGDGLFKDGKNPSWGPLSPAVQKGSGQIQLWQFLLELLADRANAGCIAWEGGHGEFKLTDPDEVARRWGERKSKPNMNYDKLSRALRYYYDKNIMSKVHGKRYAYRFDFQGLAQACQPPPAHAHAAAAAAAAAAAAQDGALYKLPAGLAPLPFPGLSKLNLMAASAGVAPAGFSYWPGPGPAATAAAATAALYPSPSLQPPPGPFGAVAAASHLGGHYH
To be noted: protein: recombinant; tags: N-terminal GST; dsDNA, one strand shown. Summed up:
(§1)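 Human transcription factors fused to GST were expressed in yeast, captured on glutathione beads, given DNA barcodes and pooled with a GST-only negative control. Pools were incubated with 200 nmole of a 16-mer random double-stranded DNA library in Tris/NaCl/DTT/glycerol buffer at room temperature for 30 min. They were then washed, crosslinked with 0.1% formaldehyde, proximity-ligated (BsaI/T4 ligase, 1 h, 37 °C), PCR-amplified and sequenced on an Illumina NextSeq500. Binding signal is each 6-mer's read frequency for a factor divided by its frequency for the GST control.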

The target in another assay is ETV5 (Homo sapiens, UniProt P41161 1-510). To be noted: protein: recombinant; tags: N-terminal GST; dsDNA, one strand shown. Summed up:
as §1

In a further assay the target is HSF1 (Homo sapiens, UniProt Q00613 1-529). As to conditions: protein: recombinant; tags: N-terminal GST; chain copies: 3; dsDNA, one strand shown. The procedure, abridged:
as §1

The target in the next assay is T2, SPIC (Homo sapiens, UniProt Q8N5J4 1-248).
T2 sequence: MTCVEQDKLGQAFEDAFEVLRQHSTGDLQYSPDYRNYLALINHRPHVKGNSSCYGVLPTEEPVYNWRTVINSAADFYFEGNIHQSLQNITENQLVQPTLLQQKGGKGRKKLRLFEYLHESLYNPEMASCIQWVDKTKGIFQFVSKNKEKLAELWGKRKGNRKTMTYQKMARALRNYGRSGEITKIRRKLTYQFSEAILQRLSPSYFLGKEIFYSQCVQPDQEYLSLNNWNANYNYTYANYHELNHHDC
To be noted: protein: recombinant; tags: N-terminal GST; dsDNA, one strand shown. The procedure, abridged: as §1

For another assay, the target named is ELF4 (Homo sapiens, UniProt Q99607 1-663). As to conditions: protein: recombinant; tags: N-terminal GST; dsDNA, one strand shown. Summed up: as §1
Chain of ELF4 (Q99607 whole entry): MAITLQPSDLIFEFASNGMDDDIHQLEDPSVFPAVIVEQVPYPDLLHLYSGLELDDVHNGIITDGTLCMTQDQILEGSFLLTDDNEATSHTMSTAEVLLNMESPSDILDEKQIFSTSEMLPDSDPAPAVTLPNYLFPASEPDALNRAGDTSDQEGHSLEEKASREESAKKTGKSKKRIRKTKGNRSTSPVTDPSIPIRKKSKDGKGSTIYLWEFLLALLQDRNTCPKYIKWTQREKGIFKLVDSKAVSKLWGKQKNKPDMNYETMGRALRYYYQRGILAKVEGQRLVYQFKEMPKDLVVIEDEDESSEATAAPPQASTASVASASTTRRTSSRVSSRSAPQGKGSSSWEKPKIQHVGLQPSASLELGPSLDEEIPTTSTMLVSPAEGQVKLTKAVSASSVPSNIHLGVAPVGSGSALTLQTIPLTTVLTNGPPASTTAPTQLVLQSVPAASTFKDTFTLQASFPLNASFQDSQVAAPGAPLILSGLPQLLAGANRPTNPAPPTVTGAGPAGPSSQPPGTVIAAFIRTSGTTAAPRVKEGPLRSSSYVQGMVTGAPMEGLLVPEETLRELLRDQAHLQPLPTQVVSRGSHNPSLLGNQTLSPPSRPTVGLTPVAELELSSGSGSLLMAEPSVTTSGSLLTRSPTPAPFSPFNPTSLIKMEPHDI
The target of another assay is T3, ELK4 (Homo sapiens, UniProt P28324-2 1-405).
T3 sequence: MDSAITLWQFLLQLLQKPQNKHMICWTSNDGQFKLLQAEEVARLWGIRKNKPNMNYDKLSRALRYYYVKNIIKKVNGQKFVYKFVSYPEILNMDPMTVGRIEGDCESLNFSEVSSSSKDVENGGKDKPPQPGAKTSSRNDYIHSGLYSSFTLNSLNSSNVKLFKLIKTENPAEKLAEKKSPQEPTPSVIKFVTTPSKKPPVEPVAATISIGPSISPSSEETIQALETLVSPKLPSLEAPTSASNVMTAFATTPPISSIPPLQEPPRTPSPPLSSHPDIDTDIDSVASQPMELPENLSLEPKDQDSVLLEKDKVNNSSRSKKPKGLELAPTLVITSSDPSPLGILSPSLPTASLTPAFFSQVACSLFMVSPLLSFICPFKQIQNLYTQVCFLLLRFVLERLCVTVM
As to conditions: protein: recombinant; tags: N-terminal GST; dsDNA, one strand shown. The procedure, abridged: as §1

For another assay, the target named is T4, ETV2 (Homo sapiens, UniProt O00321 1-342).
T4 sequence: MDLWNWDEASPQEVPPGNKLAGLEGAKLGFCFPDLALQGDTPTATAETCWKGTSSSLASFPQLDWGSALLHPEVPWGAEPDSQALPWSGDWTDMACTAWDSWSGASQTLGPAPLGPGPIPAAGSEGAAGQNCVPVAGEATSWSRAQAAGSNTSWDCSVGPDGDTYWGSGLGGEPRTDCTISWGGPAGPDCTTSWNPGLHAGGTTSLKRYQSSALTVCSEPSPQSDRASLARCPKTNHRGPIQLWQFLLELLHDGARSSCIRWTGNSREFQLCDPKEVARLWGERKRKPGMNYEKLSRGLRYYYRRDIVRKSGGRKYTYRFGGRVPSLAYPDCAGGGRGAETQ
To be noted: protein: recombinant; tags: N-terminal GST; dsDNA, one strand shown. The procedure, abridged: as §1

The next assay concerns the target T5, ELF3 (Homo sapiens, UniProt P78545 1-371).
T5 sequence: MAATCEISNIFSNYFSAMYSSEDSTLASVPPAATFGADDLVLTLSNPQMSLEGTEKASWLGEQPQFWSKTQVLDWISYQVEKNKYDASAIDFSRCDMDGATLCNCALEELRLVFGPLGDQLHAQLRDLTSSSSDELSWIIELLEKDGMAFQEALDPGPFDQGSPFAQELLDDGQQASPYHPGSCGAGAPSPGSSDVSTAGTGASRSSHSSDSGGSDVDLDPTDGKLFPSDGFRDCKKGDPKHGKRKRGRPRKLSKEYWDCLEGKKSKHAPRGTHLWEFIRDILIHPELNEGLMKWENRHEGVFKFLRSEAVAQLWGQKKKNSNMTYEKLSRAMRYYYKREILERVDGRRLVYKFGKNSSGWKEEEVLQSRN
As to conditions: protein: recombinant; tags: N-terminal GST; dsDNA, one strand shown. The procedure, abridged:
as §1

A further assay addresses CRX (Homo sapiens, UniProt O43186 1-299). As to conditions: protein: recombinant; tags: N-terminal GST; dsDNA, one strand shown. Summed up:
as §1

The target of a further assay is ETV1 (Homo sapiens, UniProt P50549 1-477). To be noted: protein: recombinant; tags: N-terminal GST; dsDNA, one strand shown. The procedure, abridged:
as §1

Another assay deals with T6, ERF (Homo sapiens, UniProt P50548 1-548).
T6 sequence: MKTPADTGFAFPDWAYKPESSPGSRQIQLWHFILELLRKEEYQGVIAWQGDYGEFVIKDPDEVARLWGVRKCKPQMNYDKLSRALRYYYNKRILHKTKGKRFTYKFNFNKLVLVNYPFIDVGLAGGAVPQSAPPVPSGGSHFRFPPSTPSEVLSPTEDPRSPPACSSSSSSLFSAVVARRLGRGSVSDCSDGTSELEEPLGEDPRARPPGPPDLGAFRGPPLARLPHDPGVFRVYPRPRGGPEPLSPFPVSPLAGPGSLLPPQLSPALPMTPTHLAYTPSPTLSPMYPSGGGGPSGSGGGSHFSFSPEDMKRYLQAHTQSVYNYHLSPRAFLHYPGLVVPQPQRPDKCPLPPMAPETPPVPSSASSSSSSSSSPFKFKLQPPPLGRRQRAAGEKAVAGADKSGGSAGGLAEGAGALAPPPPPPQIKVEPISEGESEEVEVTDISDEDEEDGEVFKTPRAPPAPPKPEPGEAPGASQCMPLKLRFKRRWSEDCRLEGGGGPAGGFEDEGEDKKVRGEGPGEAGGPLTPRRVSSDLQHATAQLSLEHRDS
As to conditions: protein: recombinant; tags: N-terminal GST; dsDNA, one strand shown. Summed up:
as §1

Another assay addresses T7, ETV3L (Homo sapiens, UniProt Q6ZN32 1-361).
T7 sequence: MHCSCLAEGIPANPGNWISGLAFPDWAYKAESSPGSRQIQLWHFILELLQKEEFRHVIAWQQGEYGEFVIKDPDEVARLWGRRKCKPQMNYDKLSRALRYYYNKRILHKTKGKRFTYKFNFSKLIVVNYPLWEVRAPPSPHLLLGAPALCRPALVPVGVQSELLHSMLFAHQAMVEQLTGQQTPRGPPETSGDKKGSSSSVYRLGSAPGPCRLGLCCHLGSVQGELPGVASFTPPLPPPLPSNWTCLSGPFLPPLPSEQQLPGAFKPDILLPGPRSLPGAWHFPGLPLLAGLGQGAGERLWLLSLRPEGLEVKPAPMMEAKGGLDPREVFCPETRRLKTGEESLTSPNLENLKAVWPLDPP
As to conditions: protein: recombinant; tags: N-terminal GST; dsDNA, one strand shown. Summed up:
as §1

In another assay the target is T8, ETS2 (Homo sapiens, UniProt P15036 1-469).
T8 sequence: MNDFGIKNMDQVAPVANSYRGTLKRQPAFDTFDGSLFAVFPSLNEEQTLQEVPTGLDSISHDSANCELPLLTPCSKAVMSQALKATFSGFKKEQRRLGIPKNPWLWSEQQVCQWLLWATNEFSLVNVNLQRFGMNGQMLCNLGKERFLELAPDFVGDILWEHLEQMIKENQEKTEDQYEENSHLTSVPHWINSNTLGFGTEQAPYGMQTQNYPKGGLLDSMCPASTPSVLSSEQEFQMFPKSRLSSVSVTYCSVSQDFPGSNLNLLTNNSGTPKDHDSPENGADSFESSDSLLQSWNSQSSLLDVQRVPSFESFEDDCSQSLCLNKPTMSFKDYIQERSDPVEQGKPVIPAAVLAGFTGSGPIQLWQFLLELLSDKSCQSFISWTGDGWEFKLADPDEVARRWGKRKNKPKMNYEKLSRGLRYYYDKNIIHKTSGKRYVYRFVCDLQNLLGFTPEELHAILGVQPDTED
As to conditions: protein: recombinant; tags: N-terminal GST; dsDNA, one strand shown. The procedure, abridged:
as §1

In the next assay the target is T9, SPDEF (Homo sapiens, UniProt O95238 1-335).
T9 sequence: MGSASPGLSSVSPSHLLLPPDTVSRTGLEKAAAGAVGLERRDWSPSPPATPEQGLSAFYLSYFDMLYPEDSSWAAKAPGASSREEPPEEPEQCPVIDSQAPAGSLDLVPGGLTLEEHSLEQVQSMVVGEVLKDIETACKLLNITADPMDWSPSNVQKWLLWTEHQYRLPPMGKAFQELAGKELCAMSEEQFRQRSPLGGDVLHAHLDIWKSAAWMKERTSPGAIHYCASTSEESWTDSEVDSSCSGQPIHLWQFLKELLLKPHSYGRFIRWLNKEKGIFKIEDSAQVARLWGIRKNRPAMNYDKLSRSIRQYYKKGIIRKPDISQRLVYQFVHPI
To be noted: protein: recombinant; tags: N-terminal GST; dsDNA, one strand shown. Summed up:
as §1

In the next assay the target is T10, ETV7 (Homo sapiens, UniProt Q9Y603 1-341).
T10 sequence: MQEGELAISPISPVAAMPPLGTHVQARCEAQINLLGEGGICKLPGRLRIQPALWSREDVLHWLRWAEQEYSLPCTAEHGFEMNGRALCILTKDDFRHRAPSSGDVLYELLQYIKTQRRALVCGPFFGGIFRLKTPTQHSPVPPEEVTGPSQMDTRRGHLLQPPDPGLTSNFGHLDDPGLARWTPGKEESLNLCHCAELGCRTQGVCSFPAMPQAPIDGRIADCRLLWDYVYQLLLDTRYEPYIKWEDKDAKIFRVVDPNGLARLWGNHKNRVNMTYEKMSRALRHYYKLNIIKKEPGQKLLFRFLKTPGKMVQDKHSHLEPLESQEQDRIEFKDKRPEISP
To be noted: protein: recombinant; tags: N-terminal GST; dsDNA, one strand shown. The procedure, abridged: as §1

The target in another assay is T11, ELF5 (Homo sapiens, UniProt Q9UKW6-2 1-255).
T11 sequence: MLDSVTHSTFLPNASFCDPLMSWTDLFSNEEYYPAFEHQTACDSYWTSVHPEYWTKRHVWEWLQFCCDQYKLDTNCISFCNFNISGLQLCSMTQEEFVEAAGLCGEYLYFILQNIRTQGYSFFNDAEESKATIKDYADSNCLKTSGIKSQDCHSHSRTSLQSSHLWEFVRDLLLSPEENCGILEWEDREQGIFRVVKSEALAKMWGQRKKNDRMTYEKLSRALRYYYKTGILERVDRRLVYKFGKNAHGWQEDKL
As to conditions: protein: recombinant; tags: N-terminal GST; dsDNA, one strand shown. The procedure, abridged:
as §1

For a further assay, the target named is T12, ETV3 (Homo sapiens, UniProt P41162-2 1-143).
T12 sequence: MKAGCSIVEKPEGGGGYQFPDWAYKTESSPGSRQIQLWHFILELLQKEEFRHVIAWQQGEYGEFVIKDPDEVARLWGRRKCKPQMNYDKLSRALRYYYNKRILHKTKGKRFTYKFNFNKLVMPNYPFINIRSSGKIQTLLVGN
To be noted: protein: recombinant; tags: N-terminal GST; dsDNA, one strand shown. The procedure, abridged:
as §1

The target in a further assay is ETV6 (Homo sapiens, UniProt P41212 1-452). As to conditions: protein: recombinant; tags: N-terminal GST; dsDNA, one strand shown. The procedure, abridged:
as §1

Chain of CRX (O43186 whole entry): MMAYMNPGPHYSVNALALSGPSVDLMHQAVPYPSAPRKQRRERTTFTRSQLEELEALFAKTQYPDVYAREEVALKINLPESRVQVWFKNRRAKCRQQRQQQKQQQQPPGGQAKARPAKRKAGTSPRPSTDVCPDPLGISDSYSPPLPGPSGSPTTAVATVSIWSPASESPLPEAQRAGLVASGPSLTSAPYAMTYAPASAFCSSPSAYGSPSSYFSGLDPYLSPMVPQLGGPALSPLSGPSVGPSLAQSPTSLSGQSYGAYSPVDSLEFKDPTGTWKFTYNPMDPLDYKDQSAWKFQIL
Chain of HSF1 (Q00613 whole entry): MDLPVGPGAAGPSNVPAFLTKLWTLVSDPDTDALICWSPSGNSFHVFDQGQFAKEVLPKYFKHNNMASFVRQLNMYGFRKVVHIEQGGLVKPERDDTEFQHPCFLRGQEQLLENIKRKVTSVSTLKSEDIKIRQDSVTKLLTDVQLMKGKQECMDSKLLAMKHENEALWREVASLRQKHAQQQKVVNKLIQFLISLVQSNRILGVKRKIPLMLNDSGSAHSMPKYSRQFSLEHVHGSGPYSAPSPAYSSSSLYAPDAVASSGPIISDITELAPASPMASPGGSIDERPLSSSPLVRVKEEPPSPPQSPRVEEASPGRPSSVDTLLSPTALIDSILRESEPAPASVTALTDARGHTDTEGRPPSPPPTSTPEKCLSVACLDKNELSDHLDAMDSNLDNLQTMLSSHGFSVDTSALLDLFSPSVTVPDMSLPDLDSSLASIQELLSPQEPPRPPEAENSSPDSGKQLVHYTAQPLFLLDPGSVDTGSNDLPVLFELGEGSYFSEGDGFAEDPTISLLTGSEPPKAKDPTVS
Chain of ETV6 (P41212 whole entry): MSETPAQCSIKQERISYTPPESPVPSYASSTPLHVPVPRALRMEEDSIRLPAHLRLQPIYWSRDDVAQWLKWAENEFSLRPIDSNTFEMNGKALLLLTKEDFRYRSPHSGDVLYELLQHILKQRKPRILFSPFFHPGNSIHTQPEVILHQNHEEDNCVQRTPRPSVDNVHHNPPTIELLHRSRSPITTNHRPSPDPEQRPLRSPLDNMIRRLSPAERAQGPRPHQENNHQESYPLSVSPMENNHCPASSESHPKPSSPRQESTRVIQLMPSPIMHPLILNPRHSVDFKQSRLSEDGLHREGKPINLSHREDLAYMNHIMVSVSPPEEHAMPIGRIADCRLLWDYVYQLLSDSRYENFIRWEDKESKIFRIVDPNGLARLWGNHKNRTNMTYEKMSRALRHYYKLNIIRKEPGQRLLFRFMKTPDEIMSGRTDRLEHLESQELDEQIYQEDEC
Chain of ETV1 (P50549 whole entry): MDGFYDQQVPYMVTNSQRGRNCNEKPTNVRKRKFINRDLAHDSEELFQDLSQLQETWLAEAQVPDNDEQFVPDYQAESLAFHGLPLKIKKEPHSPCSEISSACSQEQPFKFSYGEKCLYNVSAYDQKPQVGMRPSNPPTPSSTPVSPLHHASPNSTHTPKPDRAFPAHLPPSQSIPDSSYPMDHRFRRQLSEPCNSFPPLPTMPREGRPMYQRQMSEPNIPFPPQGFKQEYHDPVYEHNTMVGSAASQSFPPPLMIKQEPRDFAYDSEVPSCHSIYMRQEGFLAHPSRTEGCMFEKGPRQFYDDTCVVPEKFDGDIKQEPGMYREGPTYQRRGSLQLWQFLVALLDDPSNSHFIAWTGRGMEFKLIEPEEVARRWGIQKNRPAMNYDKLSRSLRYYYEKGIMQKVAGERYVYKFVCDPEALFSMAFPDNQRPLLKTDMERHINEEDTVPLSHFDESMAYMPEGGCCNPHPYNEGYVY
Chain of ETV5 (P41161 whole entry): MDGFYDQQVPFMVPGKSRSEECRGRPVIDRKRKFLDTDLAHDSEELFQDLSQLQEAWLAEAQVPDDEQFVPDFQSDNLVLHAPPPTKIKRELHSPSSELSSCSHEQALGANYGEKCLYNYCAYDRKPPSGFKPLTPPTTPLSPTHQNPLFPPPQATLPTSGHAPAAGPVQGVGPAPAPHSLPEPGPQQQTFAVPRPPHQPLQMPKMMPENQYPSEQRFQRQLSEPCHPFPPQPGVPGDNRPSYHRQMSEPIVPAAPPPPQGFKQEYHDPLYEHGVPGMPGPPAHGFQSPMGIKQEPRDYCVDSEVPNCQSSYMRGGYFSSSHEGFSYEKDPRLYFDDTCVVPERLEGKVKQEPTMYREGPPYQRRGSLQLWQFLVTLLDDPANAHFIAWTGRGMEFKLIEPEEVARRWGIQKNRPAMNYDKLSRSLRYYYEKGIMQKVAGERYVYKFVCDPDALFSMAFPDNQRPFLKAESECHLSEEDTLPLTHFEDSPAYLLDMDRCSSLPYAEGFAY

With TATTAC, the binding signal with FEV was 1.16 fold enrichment (6-mer frequency, TF over GST control); with ETV5, 1.28 fold enrichment (6-mer frequency, TF over GST control); with HSF1 it was 1.33 fold enrichment (6-mer frequency, TF over GST control); in the assay with SPIC, 1.24 fold enrichment (6-mer frequency, TF over GST control); with ELF4, 1.2 fold enrichment (6-mer frequency, TF over GST control); with ELK4, 1.31 fold enrichment (6-mer frequency, TF over GST control). For the same sequence, the binding signal with ETV2 was 1.27 fold enrichment (6-mer frequency, TF over GST control); in the assay with ELF3, 1.16 fold enrichment (6-mer frequency, TF over GST control); with CRX it was 1.79 fold enrichment (6-mer frequency, TF over GST control); with ETV1, 1.27 fold enrichment (6-mer frequency, TF over GST control); with ERF, 1.22 fold enrichment (6-mer frequency, TF over GST control); with ETV3L, 1.2 fold enrichment (6-mer frequency, TF over GST control). The binding signal with ETS2 is 1.18 fold enrichment (6-mer frequency, TF over GST control); in the assay with SPDEF, 1.23 fold enrichment (6-mer frequency, TF over GST control); with ETV7 it was 1.16 fold enrichment (6-mer frequency, TF over GST control); with ELF5, 1.16 fold enrichment (6-mer frequency, TF over GST control); in the assay with ETV3, 1.24 fold enrichment (6-mer frequency, TF over GST control); in the assay with ETV6, 1.28 fold enrichment (6-mer frequency, TF over GST control).
